In PubChem BioAssay (NCI):
The panel holds about 83,000 compounds, 20% with a hit somewhere; the sample as a whole holds those more often.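 Results are percent growth after 48 hours of single-concentration exposure. 100 means growth as in untreated cells, lower positive values show inhibition; negative values down to -100 show cell death.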 Active and inactive are the calls of the source. The calls were made as follows: active = growth percent below 10; inactive = the rest.

Assays:
Test in all cases: NCI-60 one-dose screen, 48 h (100 = growth as untreated, 0 = no growth, -100 = all killed)
Details in all cases: 10 µM
[1] = test system: SR leukemia
[2] = test system: OVCAR-8 ovarian
[3] = test system: OVCAR-5 ovarian
[4] = test system: OVCAR-4 ovarian
[5] = test system: SK-OV-3 ovarian
[6] = test system: IGROV1 ovarian
[7] = test system: OVCAR-3 ovarian
[8] = test system: HS 578T breast
[9] = test system: NCI/ADR-RES ovarian
[10] = test system: T-47D breast
[11] = test system: BT-549 breast
[12] = test system: MDA-MB-435 melanoma
[13] = test system: SW-620 colon
[14] = test system: MCF7 breast
[15] = test system: HCT-116 colon
[16] = test system: HCC-2998 colon
[17] = test system: KM12 colon

Measured: growth

Cc1c(O)c(=O)ccn1C1CCC(CC2CCC(n3ccc(=O)c(O)c3C)CC2)CC1 (stereo not drawn)
inactive: [1] 41.8% | [2] 33.5% | [3] 54.5% | [4] 32.2% | [5] 49.9% | [6] 32.5% | [7] 28.3% | [8] 21.9% | [9] 83% | [10] 32.3% | [11] 31.5% | [12] 33.3% | [13] 43.1% | [14] 15.9% | [15] 28.4% | [16] 55.6% | [17] 46.5%

O=C(CCCSc1nc(-c2ccc(Cl)cc2)cc(-c2ccc(Cl)cc2)n1)NO
inactive: [2] 13.7% | [3] 18% | [4] 19.2% | [5] 14.2% | [6] 24.8% | [8] 53.5% | [10] 24.6% | [11] 31.9% | [12] 24% | [13] 23.9% | [15] 11.5% | [17] 26.3%
active: [1] 7.59% | [7] 5.4% | [9] -28.7% | [14] 2.7% | [16] 7.09%

COc1ccc(/C(=N\N)C(=O)c2ccccc2)cc1 (tested in a mixture with another compound)
inactive: [1] 111% | [2] 103% | [3] 96.7% | [4] 95.9% | [5] 97.7% | [6] 107% | [7] 102% | [8] 97.1% | [9] 102% | [10] 83.7% | [11] 108% | [12] 92.7% | [13] 107% | [14] 92.4% | [15] 103% | [16] 98.1% | [17] 102%

Clc1nc2ccccc2cc1Cn1nnc(Cc2ccccc2)n1
inactive: [1] 37% | [2] 71.6% | [3] 104% | [4] 29.7% | [5] 57.4% | [6] 50.9% | [7] 59.5% | [8] 76.6% | [9] 52.1% | [10] 26.1% | [11] 38.9% | [12] 65.3% | [13] 86.6% | [14] 45.8% | [15] 35.1% | [16] 81.3% | [17] 66.3%

CC(C)(C)OC(=O)CN1CCc2c(sc3ncnc(N/N=C/c4ccccc4Br)c23)C1
inactive: [1] 37.6% | [2] 61.5% | [3] 92.3% | [4] 74.7% | [5] 109% | [6] 50.6% | [7] 69% | [8] 77% | [9] 71.7% | [10] 47.3% | [11] 82.9% | [12] 80.5% | [13] 60.6% | [15] 48.7% | [16] 76.3% | [17] 80%
active: [14] 3.49%

O=[N+]([O-])c1cc(Cl)cc(Cl)c1O
inactive: [1] 103% | [2] 103% | [3] 103% | [4] 108% | [5] 91.3% | [6] 104% | [7] 109% | [8] 97.6% | [9] 97.6% | [10] 93% | [12] 98.5% | [13] 103% | [14] 104% | [15] 93.5% | [16] 105% | [17] 98.9%

Cn1c2ccccc2c2c3[nH][nH]c(=O)c3c3c4ccccc4[nH]c3c21
active: [1] -12.1% | [7] 2.46% | [14] 5.82% | [15] -52.8%
inactive: [2] 33.1% | [3] 62.6% | [4] 51.3% | [5] 13.2% | [6] 11% | [8] 41% | [9] 68.5% | [10] 42.9% | [11] 20.5% | [12] 23.6% | [13] 20.7% | [16] 26.5% | [17] 10.7%

COc1ccc(-c2nn(-c3cccc(Cl)c3)cc2C=C(C#N)C#N)cc1
inactive: [2] 24.2% | [3] 29% | [6] 12.2% | [8] 24.5% | [10] 21.1%
active: [1] -61.6% | [4] 7.22% | [5] -0.205% | [7] -23.6% | [9] 2.52% | [11] -34.8% | [12] -68.5% | [13] -2.25% | [14] -11.6% | [15] -40.9% | [16] 8.75% | [17] 4.48%

Cc1cc(NC(=O)c2ccc(C)c(Nc3nccc(-c4cccnc4)n3)c2)cc(-n2cnc(C)c2)c1
inactive: [2] 61.3% | [3] 46% | [5] 27.6% | [6] 32.3% | [9] 59.1% | [11] 41.1% | [12] 12.2% | [13] 50.2% | [14] 24.4% | [16] 70.8% | [17] 35.1%
active: [1] -22.3% | [4] -28.7% | [7] -7.87% | [8] 5.73% | [10] -4.71% | [15] -64.1%

COc1cc(-c2ccc[nH]2)[nH]c1/C=C1\N=C(C)C(C(=O)NC(C)C)=C1C
inactive: [2] 14.7% | [3] 43.2% | [4] 23.5% | [5] 50.7% | [6] 34% | [7] 19.5% | [8] 39.1% | [9] 17.6% | [10] 34% | [11] 43.8% | [12] 14.9% | [16] 21.2% | [17] 19.3%
active: [1] -15.5% | [13] 7.72% | [14] 7.83% | [15] 4.6%

O=C1NC(=O)c2c(CCCSc3nc4ccccc4c(=O)n3CCc3ccccc3)cccc21
inactive: [1] 66.6% | [2] 83.7% | [3] 102% | [4] 60.7% | [5] 86.2% | [6] 97.4% | [7] 115% | [8] 74.1% | [9] 79.8% | [10] 79.1% | [11] 92.6% | [12] 85.6% | [13] 98.8% | [14] 83.5% | [15] 80% | [16] 91.9% | [17] 100%

CCCCN(CCCC)C(=O)[C@H](CC)[C@@H]1CC[C@@H](C)[C@@H]([C@H](C)[C@@H](O)[C@@H](C)C(=O)[C@H](CC)C2O[C@]3(C=CC(=O)[C@]4(CC[C@@](C)([C@H]5CC[C@](O)(CC)[C@H](C)O5)O4)O3)[C@H](C)C[C@@H]2C)O1 (stereo partly drawn)
inactive: [1] 75.1% | [2] 34.7% | [3] 39.4% | [4] 42.7% | [5] 51.9% | [6] 59.3% | [7] 31.5% | [8] 43.1% | [9] 78.2% | [10] 20.7% | [11] 62.7% | [12] 44.6% | [13] 25.7% | [14] 16.2% | [15] 19% | [16] 39% | [17] 55.6%

Nc1ccc(-c2cccs2)cc1NC(=O)c1ccc(CCCC(=O)Nc2ccc(C3CC3N)cc2)cc1 (stereo not drawn)
active: [1] -10.5% | [15] 3.29%
inactive: [2] 44.9% | [3] 86.2% | [4] 93% | [5] 68% | [6] 80.9% | [7] 63% | [8] 75.5% | [9] 87.5% | [10] 65.1% | [11] 96.5% | [12] 20.6% | [13] 23.7% | [14] 18.8% | [16] 99.7% | [17] 69.3%

NC1=NC(c2ccccc2)C2=C(N1)/C(=C/c1ccccc1)CCC2 (stereo not drawn)
inactive: [1] 46% | [2] 80% | [3] 106% | [4] 81.3% | [5] 74% | [6] 100% | [7] 81.6% | [8] 88.5% | [9] 95.8% | [10] 93.1% | [11] 112% | [12] 36.8% | [13] 72.8% | [14] 38.6% | [16] 48.5% | [17] 47%
active: [15] -53.1%

O=C1c2ccccc2-c2c1c1cccnc1c(=O)n2C[C@H](O)CO
inactive: [1] 11.6% | [2] 58.7% | [3] 104% | [4] 92.5% | [5] 60.3% | [6] 50.4% | [7] 79.6% | [8] 85.1% | [9] 88.1% | [10] 59.6% | [11] 61.7% | [12] 87.5% | [13] 49.9% | [14] 25.5% | [15] 38.5% | [16] 79.7% | [17] 62.1%

Clc1nc2ccc(Br)cc2cc1-c1nc2ccccc2[nH]1
inactive: [1] 92.3% | [2] 88.2% | [3] 108% | [4] 65.3% | [5] 54.8% | [6] 80.1% | [7] 95.5% | [8] 47.8% | [9] 92.9% | [10] 104% | [11] 85.9% | [12] 102% | [13] 89.7% | [14] 42.5% | [15] 77.8% | [16] 108% | [17] 90.7%

CCOC(=O)c1cc(C(=O)c2cc(OC)cc(OC)c2)n2nc(C)ccc12
active: [5] 6.35% | [7] 1.01% | [12] -16.2%
inactive: [1] 18.4% | [2] 29.7% | [3] 59.6% | [4] 56.6% | [6] 44.8% | [8] 36.4% | [9] 19.5% | [10] 43.9% | [11] 48.7% | [13] 17.8% | [14] 20.8% | [15] 25.2% | [16] 54.1% | [17] 29.4%
